Compound activity (PubChem)
Cl transport mod: KCC2 (human) Cl- transport modulation. Q9H2X9. KCC2 cells, thallium flux FluoZin-2 fluorescence. B-score of Tl+ flux slope (higher = more flux/activation; lower = inhibition) at 10 µM. 190,000 tested, 2.2% active. AID 1456;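 active = thallium flux slope and its plate-corrected score both differing from the plate sample mean at a set confidence after two filtering rounds, in either direction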;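 also: slope of fluorescence scaled to starting intensity during 10 to 20 s after thallium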
m-calpain inh: blocks pig calpain II enzyme activity; purified calpain II, fluorogenic peptide substrate, 30 min; inhibition, % at 16 µM; 220,000 tested, 0.37% active; AID 1236;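 active = inhibition above about 50%, limit read from the data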
ROMK primary: modulators of human ROMK potassium channel; 130,000 tested, 2% active; Tet-inducible ROMK, thallium flux fluorescence; actives lie on both sides; P48048; B-score at 10 µM;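 active = signal ratio slope over the read window, or its plate-corrected B-score, at least 3 SD from the plate mean, either direction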;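 also: B-score of the F/F0 ratio slope over 7 to 12 s after thallium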
Target sequence (P48048 whole entry, looked up): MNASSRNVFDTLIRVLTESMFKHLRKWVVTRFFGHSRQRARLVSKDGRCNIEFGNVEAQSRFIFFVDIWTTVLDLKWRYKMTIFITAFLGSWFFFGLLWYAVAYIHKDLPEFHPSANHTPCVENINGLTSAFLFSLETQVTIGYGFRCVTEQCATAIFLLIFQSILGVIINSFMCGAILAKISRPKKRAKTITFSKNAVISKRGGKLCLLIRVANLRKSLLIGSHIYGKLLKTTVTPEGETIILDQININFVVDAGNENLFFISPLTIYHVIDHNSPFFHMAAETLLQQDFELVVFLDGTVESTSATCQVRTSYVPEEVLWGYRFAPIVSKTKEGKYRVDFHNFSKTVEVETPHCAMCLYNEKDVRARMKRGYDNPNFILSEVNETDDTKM
WT yeast gro inh: growth inhibition of WT yeast, mitochondrial fusion screen. mitochondrial fusion phenotypic screen, WT strain. inhibition, % at 10 µM. 190,000 tested, 2.1% active; in the data active = inhibition above about 58%; tested in S. cerevisiae
L major viab: inhibitors of Leishmania major promastigote growth. Leishmania major promastigotes, resazurin fluorescence viability. inhibition, % at 10 µM. 200,000 tested, 9% active. AID 1063; in the data active = inhibition above about 50%;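 also: promastigotes grown with compound for 44 hours at 28 °C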
Active calls of the source: *; i = inactive; . = no result given. Only some compounds are listed: those with a hit (about 12% of all), similar ones and a draw of the others.

SMILES | Cl transport mod | m-calpain inh | ROMK primary | WT yeast gro inh | L major viab
O=[n+]1cc(-c2ccc(Br)cc2)n([O-])c2c1CCC2 | 0.00548 | -10.1 | . | -11.1 | -7.3
COc1ccc(-n2cc(C(=O)Nc3cc([N+](=O)[O-])ccc3OC)c3ccccc3c2=O)cc1 | 0.379 | -43.5 | -0.0434 | 16.5 | 76.8*
S=C(NCCCn1ccnc1)Nc1ccc(Cl)cc1Cl | 0.0615 | -2.4 | . | -0.4 | 18.1
Clc1ccccc1-c1ncnc2ccc(Br)cc12 | -1.02 | 13.1 | -0.444 | -15.5 | 3.9
Cc1ccn(CC(C)C(=O)O)n1 (stereo not drawn) | 0.604 | -19.1 | 0.0232 | -7.9 | -8.0
CC(C)N(C(=O)COC(=O)c1cccc(C(=O)OCC(=O)N(C(C)C)C(C)C)n1)C(C)C | 0.138 | -1.5 | -0.506 | -0.8 | -7.4
CCC1=C(OC(=O)N(CC)CC)N2C(=O)OC(=NCCc3c[nH]c4ccccc34)[C@]2(Cc2ccccc2)[C@H]2C1=CC[C@H]1C(=O)N(CC)C(=O)[C@H]12 | -0.596 | -66.9 | . | . | .
CCC(Sc1nc2ccsc2c(=O)n1-c1ccc(Cl)c(C)c1)C(=O)NCc1ccco1 (stereo not drawn) | -1.63 | 2.0 | 0.0853 | 33.2 | 14.0
Cc1cccc(C(=O)Oc2ccc(/C=N/NC(=O)c3ccccc3O)cc2)c1 | 0.996 | -9.4 | . | 16.2 | 25.6
CCCN1C2=NCCN2c2ccccc21 | 0.065 | -1.6 | . | -20.1 | -7.4
S=C(NC1CCCCC1)N1CCN(Cc2ccccc2)CC1 | -1.98 | -9.0 | -0.842 | -1.6 | 1.8
COC(=O)c1c(NC(=O)COC(=O)[C@@H](NS(=O)(=O)c2ccc(C)cc2)C(C)C)sc2c1CCC2 | -0.336 | -19.4 | -0.311 | 33.4 | 94.3*
CCn1nnc(-c2ccccc2NS(=O)(=O)c2ccc(S(=O)(=O)N(C)C3CCCCC3)cc2)n1 | 0.0905 | -9.3 | -0.859 | 11.9 | 11.4
Cc1ccc(NC(=S)Nc2ccc(OC(F)F)c(Cl)c2)cc1F | -0.563 | 16.8 | 0.768 | 85.2* | 8.9
COc1cc(C(=O)N/N=C(\c2ccccc2)c2ccccn2)cc(OC)c1OC | -0.918 | 6.2 | . | 3.2 | 99.5*
O=C(NCc1ccco1)c1ccc(=O)[nH]n1 | . | -33.0 | -0.339 | 10.3 | -1.7
COc1ccc2oc(=O)c(-c3nnc(N)s3)cc2c1 | -1.3 | i | -0.735 | 16.9 | 6.1
COc1ccccc1-c1cc(C(F)(F)F)nc(NCc2ccco2)n1 | . | -15.0 | -0.0236 | 60.0* | 17.9
Cc1ccc(Cl)cc1NC(=O)c1ccc(NC(=O)CCC(=O)O)cc1 | 1.71 | 6.5 | 1.4 | -17.7 | 53.4*
COC(=O)c1cc(OC)c(OC)cc1NCC(=O)Nc1ccc(OC)c(OC)c1 | 0.124 | -20.1 | . | -2.4 | 53.0*
Cn1c(CNC(=O)c2ccc(Cl)c(Cl)c2)nnc1SCC(=O)Nc1sc2c(c1C#N)CCCC2 | . | 6.6 | -0.316 | -2.9 | -5.5
O/N=C1\CCCc2nnc3c(c21)CCCC3 | -0.514 | -6.3 | . | 6.1 | 20.2
Cc1snc(S(=O)(=O)/C(C#N)=N\Nc2ccccc2)c1C#N | 0.343 | 15.1 | 1.73 | 5.5 | -7.0
COc1cc(OC)c(OC)cc1/C=N/NC(=O)c1cc(-c2cccn2C)n[nH]1 | -0.185 | -20.0 | . | 0.3 | 2.3
Nc1nc(SCC(=O)NCCOCCO)nc2sc3c(c12)CCCC3 | -0.12 | 18.4 | -0.265 | 18.8 | -1.2
SMILES | Cl transport mod | m-calpain inh | ROMK primary | WT yeast gro inh | L major viab
CSC(=Nc1cccc(C)c1)NC#N | -0.554 | 29.0 | 0.806 | 1.1 | 4.5
CCOc1ccccc1N1CCN(S(=O)(=O)c2cccs2)CC1 | 0.567 | 14.4 | -1.1 | -18.7 | 13.2
Cc1ccc(-c2nc(-c3ccccn3)sc2CC(=O)O)cc1 | -1.02 | -16.6 | . | . | .
Cc1cc(C)nc(NS(=O)(=O)c2ccc(NC(=O)CSc3ncn[nH]3)cc2)n1 | 0.839 | 22.8 | 1.37 | 25.1 | -1.4
CC(c1ccccc1)N1CCn2c(nc3cc(NC(=O)c4cccs4)ccc32)C1 (stereo not drawn) | . | -32.5 | . | 4.8 | 98.9*
CCOc1ccc(/C=N/OCC(=O)NC(c2ccccc2)c2ccccc2)cc1 | -0.016 | 46.5 | . | 27.3 | 77.0*
Cc1nnc(SCc2c(Cl)cccc2[N+](=O)[O-])s1 | -0.2 | -1.4 | -0.501 | -2.8 | 80.0*
Cc1cc(C)nc(Nc2ncc(O)n2-c2ccccc2)n1 | 0.0787 | -0.7 | . | 64.4* | -1.9
O=C(CSc1cccc[n+]1[O-])c1cc(Cl)ccc1Cl | -0.312 | 70.1* | 0.137 | 8.5 | 99.4*
COc1ccc(N2CCN(C(CNS(=O)(=O)c3cccs3)c3cccnc3)CC2)cc1 (stereo not drawn) | . | 0.9 | -0.0126 | -18.7 | 97.8*
COc1ccc(/C=N/OCC(=O)NC(c2ccccc2)c2ccccc2)c(OC)c1 | -0.0426 | 34.6 | 1.34 | 46.4 | 99.8*
CSc1nc(SCC(=O)NC(c2ccccc2)c2ccccc2)c2c3c(sc2n1)CN(C)CC3 | 1.28 | -98.3 | . | 22.2 | 71.1*
O=c1c2c(nc3n1CCCCC3)-c1ccccc1CC21CCCCC1 | 0.908 | 29.1 | -0.0454 | 78.5* | 2.7
COc1ccc(C/C(C)=N/NS(=O)(=O)c2ccc(Br)cc2)cc1 | 0.287 | -11.7 | 1.05 | 13.1 | 2.8
Brc1ccc(Oc2ncc(CN3CCOCC3)s2)cc1 | -0.118 | 1.8 | . | 12.3 | 90.5*
N#CC1=C(N)NC(SCC(=O)c2ccc(Br)cc2)=C(C#N)C12CCCCC2 | -2.83 | 20.1 | -0.848 | 78.2* | 99.9*
OC(CN1CCN(c2ccccc2)CC1)Cn1c2ccccc2c2ccccc21 (stereo not drawn) | 1.32 | 2.0 | 0.0838 | 9.9 | 8.6
Cc1ccc(-c2csc3nc4c5ccccc5c(NCCCN(C)C)nn4c(=O)c23)cc1 | -0.286 | i | -0.825 | 32.8 | 100.6*
CC(OC(=O)c1ccc2c(=O)n3c(nc2c1)CCCCC3)C(N)=O (stereo not drawn) | 0.362 | -2.7 | -0.216 | -8.3 | -0.2
O=C(CCN1C(=O)c2ccccc2C1=O)Nc1ccc(S(=O)(=O)N2CCOCC2)cc1 | -0.378 | -1.3 | . | -4.9 | -7.6
CCn1c(NC(=O)C2CCCCC2)nc2ccccc21 | 0.995 | -15.6 | . | -6.0 | 16.9
O=C(CCSc1nc(-c2ccco2)cc(C(F)(F)F)n1)Nc1ccc2c(c1)OCO2 | 1.31 | -36.0 | 0.118 | 6.2 | 15.2
COc1ccc(NC(=O)C2CCCN2C(=O)NCc2ccccc2)cc1 (stereo not drawn) | 0.0419 | -0.3 | 0.243 | -6.6 | 11.6
Cc1ccc(C(=O)N2c3ccccc3N(Cc3ccccc3)C(=O)C2(C)C)cc1 | 0.964 | 23.0 | . | 84.8* | 17.3
COc1ccc(NC(=O)Nc2ccc(C)cc2OC(F)F)cc1OC | . | 53.1* | . | 2.8 | 30.0
CC(=O)Nc1ncc(Cc2cc(Cl)ccc2Cl)s1 | 0.509 | 20.4 | -0.305 | 76.5* | 19.8
COc1ccc(-c2nc(NC(=O)c3n[nH]c(=O)c4ccccc34)sc2C)cc1 | -0.126 | -27.8 | 0.608 | -17.3 | 62.8*
